Data published in PubChem BioAssay (Tox21).
Inconclusive results are not listed. Calls of active or inactive are those of the source. Unless noted, calls follow the shape of the dose curve; as a rule, active = well fitted curve in the direction sought with a large enough effect in the repeat runs; inconclusive = weak or mixed curves; inactive = no such curve, though single readings can be large; an effect the other way counts as inactive or inconclusive.

Tests used:
[1] = qHTS assay to identify small molecule agonists of the androgen receptor (AR) signaling pathway in the presence of an antagonist - cell viability counter screen (AID 1259379);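 also: MDA-kb2 human breast cancer cells carrying an MMTV luciferase reporter; series mostly up to about 92 µM; nearly all actives have a fitted effect of over 25% in size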
In short: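 Each compound was tested at 15 concentrations on MDA-kb2 cells in the presence of 3.0uM nilutamide. Viability was measured by CellTiter-Fluor fluorescence after a 16 hr incubation at 37C in a CO2-free atmosphere.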

[2] = qHTS assay to identify small molecule agonists of the estrogen receptor beta (ER-beta) signaling pathway - cell viability counter screen (AID 1259380); also: nearly all actives have a fitted effect of over 30% in size
In short: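 Compounds dissolved in DMSO were pin-transferred onto ER-beta-UAS-bla HEK293T cells that had settled 6 hr, and exposure ran 16 hr at 37C. Following the reporter read, CellTiter-Glo luminescence after 30 min at room temperature indicated cytotoxicity.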

[3] = target: Androgen receptor (Homo sapiens) (UniProt P10275); assay: qHTS assay to identify small molecule agonists of the androgen receptor (AR) signaling pathway in the presence of an antagonist (AID 1259381; calls by dose curve; also: nearly all actives have a fitted effect of over 15% in size)
In short: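 Plated MDA-kb2 cells (3,000/well) were pre-incubated 5hr, given nilutamide (3.0uM final) or buffer, then dosed with compounds in DMSO at 15 concentrations. Luciferase activity was quantified by luminescence after 16hr at 37C.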

[4] = qHTS assay to identify small molecule antagonists of the estrogen receptor beta (ER-beta) signaling pathway - cell viability counter screen (AID 1259382);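 also: HEK293T cells carrying ER-beta-UAS-bla reporter stimulated with estradiol; series mostly up to about 92 µM; nearly all actives have a fitted effect of over 55% in size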
In short: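 CellTiter-Glo ATP luminescence measured after the LiveBLAzer read in the same wells; ER-beta-UAS-bla HEK293T cells, 16 hr compound treatment with 1nM 17-beta-estradiol agonist at 37C, 5% CO2.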

[5] = target: Estrogen receptor (Homo sapiens) (UniProt P03372); assay: qHTS assay to identify small molecule agonists of the estrogen receptor alpha (ER-alpha) signaling pathway in the presence of an antagonist (AID 1259383; calls by dose curve; also: top concentration of the series differs between compounds; nearly all actives have a fitted effect of over 15% in size)
In short: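 Luminescent ERE-luciferase reporter, VM7Luc4E2 cells (endogenous ER-alpha); 10.0nM ICI-182,780 final; 15-point compound titration; 22hr at 37C; ONE-Glo, 30min RT.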

[6] = qHTS assay to identify small molecule agonists or antagonists of the thyroid stimulating hormone receptor (TSHR) signaling pathway - wild type cell line counter screen (AID 1259384; calls by dose curve)
In short: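 Wild-type Hek293 cells, 800/well, 18 h at 37C, then compound with Ro20-1724 for 30 min RT. cAMP by HTRF (cAMP-d2/anti-cAMP cryptate), 1 h RT, fluorescence read. 15 concentrations, triplicates.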

[7] = target: Thyrotropin receptor (Homo sapiens) (UniProt P16473); assay: qHTS assay to identify small molecule antagonists of the thyroid stimulating hormone receptor (TSHR) signaling pathway (AID 1259385; calls by dose curve; also: nearly all actives have a fitted effect of over 20% in size)
In short: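 TSHR-HEK293 cells (800/well) plated 18 h, then compounds with Ro20-1724 and TSH at 1.5 ng/mL final, 30 min at room temperature. cAMP quantified by HTRF (cAMP-d2/anti-cAMP-cryptate, 1 h); 15 concentrations in triplicate.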

[8] = qHTS assay to identify small molecule agonists of the estrogen receptor alpha (ER-alpha) signaling pathway in the presence of an antagonist - cell viability counter screen (AID 1259386);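 also: series mostly up to about 92 µM; cells exposed to compounds for 22 h at 37 °C before the viability read; nearly all actives have a fitted effect of over 30% in size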
In short: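 Using estrogen-depleted VM7Luc4E2 cells, the 15-concentration compound series was applied together with 10.0nM ICI-182,780 and incubated 22hr at 37C/5% CO2. Cell viability was then scored by CellTiter-Fluor.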

[9] = target: Progesterone receptor (Homo sapiens) (UniProt P06401); assay: qHTS assay to identify small molecule agonists of the progesterone receptor (PR) signaling pathway (AID 1346784; calls by dose curve; also: nearly all actives have a fitted effect of over 30% in size)
In short: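 Compounds were tested for PR agonism in HEK 293T cells bearing a beta-lactamase gene under UAS control. Treatment lasted 16 hr at 37C; signal came from fluorescence of a FRET substrate.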

[10] = target: Progesterone receptor (Homo sapiens) (UniProt P06401); assay: qHTS assay to identify small molecule antagonists of the progesterone receptor (PR) signaling pathway (AID 1346795; active = well fitted inhibition curve with a large enough effect in the signal ratio in the repeat runs, not every such curve was filed as active; the % refers to the signal ratio)
In short: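 In HEK293T cells bearing the PR-UAS-bla reporter, compound effects on promegestone-driven (1 nM) beta-lactamase expression are assessed after 16 hr using a fluorescent FRET substrate incubated 2 hr at room temperature.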

[11] = qHTS assay to identify small molecule antagonists of the progesterone receptor (PR) signaling pathway - cell viability counter screen (AID 1346798); also: series mostly up to about 92 µM; nearly all actives have a fitted effect of over 50% in size
In short: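 Following a 4 hr attachment, PR-UAS-bla HEK293T cells in charcoal-stripped FBS medium were exposed to compounds with R5020 for 16 hr; CellTiter-Glo was added and luminescence read after 30 min at room temperature.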

[12] = qHTS assay to identify small molecule agonists of the progesterone receptor (PR) signaling pathway - cell viability counter screen (AID 1346799; calls by dose curve; also: nearly all actives have a fitted effect of over 45% in size)
In short: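 Here, 3,000 PR-UAS-bla HEK293T cells per well were treated with compounds for 16 hr after a 6 hr preincubation at 37C and 5% CO2; cell viability is the CellTiter-Glo luminescence signal.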

[13] = qHTS assay to identify small molecule agonists of the TGF-beta/Smad signaling pathway - cell viability counter screen (AID 1346829); also: top concentration of the series differs between compounds; nearly all actives have a fitted effect of over 45% in size
In short: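 Same-well cytotoxicity: CellTiter-Glo added after the 2 hr room-temperature beta-lactamase substrate step, luminescence measured 30 min later; cells had 5 hr of compound at 37 C.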

[14] = qHTS assay to identify small molecule agonists of the TGF-beta/Smad signaling pathway (AID 1346859; active = well fitted activation curve with a large enough effect in the signal ratio in the repeat runs, not every such curve was filed as active; the % refers to the signal ratio; also: series mostly up to about 77 µM)
In short: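 Each well held 4,000 SBE-bla HEK 293T cells incubated overnight before compound addition; 5 hr later the cleavable FRET substrate went on for 2 hr at room temperature, and fluorescence was read at two emissions.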

[15] = Human pregnane X receptor (PXR) small molecule agonists, qHTS cell viability counter screen (AID 1346977); also: nearly all actives have a fitted effect of over 50% in size
In short: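 Tox21 qHTS format; PXR-Luc HepG2, 2,000/well, charcoal-stripped FBS 5%. Cpd exposure 24hr. Read: CellTiter-Fluor fluorescence, multiplexed with luciferase.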

[16] = target: Thyrotropin-releasing hormone receptor (Homo sapiens) (UniProt P34981); assay: qHTS assay to identify small molecule antagonists of the thyrotropin-releasing hormone receptor (TRHR) signaling pathway (AID 1346877; active = well fitted inhibition curve with a large enough effect in the repeat runs, not every such curve was filed as active; also: series mostly up to about 51 µM)
In short: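 Calcium signal in dye-loaded TRHR/HEK293 cells; compounds added 5 min before TRH (1 nM final); fluorescence monitored 3 min at 1 s steps.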

[17] = target: Thyrotropin-releasing hormone receptor (Homo sapiens) (UniProt P34981); assay: qHTS assay to identify small molecule agonists of the thyrotropin-releasing hormone receptor (TRHR) signaling pathway (AID 1346891; calls by dose curve; also: series mostly up to about 58 µM)
In short: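 Screening of agonists relied on calcium signalling in HEK293 cells expressing human TRHR: dye loading 2 h at 37 °C preceded compound addition and a 3-min fluorescence time course.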

[18] = Caspase-3/7 induction in HepG2 cells by small molecules, qHTS assay (AID 1346978); also: nearly all actives have a fitted effect of over 15% in size
In short: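 Wild-type HepG2 cells, 2,000/well, settled 5 hr at 37 C and 5% CO2, then compound-treated for 17 hr; caspase-3/7 activity read by luminescent Caspase-Glo 3/7 after 30 min at room temperature.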

[19] = Caspase-3/7 induction in CHO-K1 cells by small molecules, qHTS cell viability counter screen (AID 1346979); also: nearly all actives have a fitted effect of over 35% in size
In short: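 CellTiter-Fluor viability check, qHTS format: wild-type CHO-K1, 16hr compound treatment, 1hr reagent incubation, fluorescence read.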

[20] = qHTS assay to identify small molecule antagonists of the TGF-beta/Smad signaling pathway - cell viability counter screen (AID 1346824); also: nearly all actives have a fitted effect of over 50% in size
In short: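 SBE-bla HEK 293T cells, incubated overnight, then compound plus 0.25 ng/mL TGF-beta1 (stock added) for 5 hr at 37 C. Viability was read in the same wells by CellTiter-Glo luminescence after 30 min at room temperature.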
% is scaled to controls: 0 for no effect and ±100 for the full control effect.

Androgen receptor (Homo sapiens), sequence (P10275 whole entry, looked up): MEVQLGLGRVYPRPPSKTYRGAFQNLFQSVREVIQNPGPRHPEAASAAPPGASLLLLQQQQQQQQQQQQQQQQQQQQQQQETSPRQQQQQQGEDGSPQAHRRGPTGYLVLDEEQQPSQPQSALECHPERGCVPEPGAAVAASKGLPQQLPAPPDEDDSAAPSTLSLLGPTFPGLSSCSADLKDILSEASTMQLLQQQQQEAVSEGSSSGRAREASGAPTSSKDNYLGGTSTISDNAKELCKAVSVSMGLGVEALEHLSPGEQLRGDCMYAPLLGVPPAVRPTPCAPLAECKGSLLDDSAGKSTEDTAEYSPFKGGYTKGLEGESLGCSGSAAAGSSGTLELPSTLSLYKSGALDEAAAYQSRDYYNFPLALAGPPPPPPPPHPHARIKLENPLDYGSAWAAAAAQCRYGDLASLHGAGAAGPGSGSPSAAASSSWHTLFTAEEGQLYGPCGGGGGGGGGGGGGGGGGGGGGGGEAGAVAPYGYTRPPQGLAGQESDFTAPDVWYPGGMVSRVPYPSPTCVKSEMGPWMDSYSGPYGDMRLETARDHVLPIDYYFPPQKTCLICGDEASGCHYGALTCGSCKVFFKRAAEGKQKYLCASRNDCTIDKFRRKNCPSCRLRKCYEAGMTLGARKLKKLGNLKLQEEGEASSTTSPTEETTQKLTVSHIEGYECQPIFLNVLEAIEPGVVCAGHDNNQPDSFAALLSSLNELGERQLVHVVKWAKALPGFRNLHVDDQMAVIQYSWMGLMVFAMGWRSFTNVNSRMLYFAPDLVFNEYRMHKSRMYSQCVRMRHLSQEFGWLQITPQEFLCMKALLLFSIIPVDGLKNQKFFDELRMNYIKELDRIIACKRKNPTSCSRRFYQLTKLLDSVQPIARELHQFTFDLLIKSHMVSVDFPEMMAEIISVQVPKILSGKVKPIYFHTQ
Progesterone receptor (Homo sapiens), sequence (P06401 whole entry, looked up): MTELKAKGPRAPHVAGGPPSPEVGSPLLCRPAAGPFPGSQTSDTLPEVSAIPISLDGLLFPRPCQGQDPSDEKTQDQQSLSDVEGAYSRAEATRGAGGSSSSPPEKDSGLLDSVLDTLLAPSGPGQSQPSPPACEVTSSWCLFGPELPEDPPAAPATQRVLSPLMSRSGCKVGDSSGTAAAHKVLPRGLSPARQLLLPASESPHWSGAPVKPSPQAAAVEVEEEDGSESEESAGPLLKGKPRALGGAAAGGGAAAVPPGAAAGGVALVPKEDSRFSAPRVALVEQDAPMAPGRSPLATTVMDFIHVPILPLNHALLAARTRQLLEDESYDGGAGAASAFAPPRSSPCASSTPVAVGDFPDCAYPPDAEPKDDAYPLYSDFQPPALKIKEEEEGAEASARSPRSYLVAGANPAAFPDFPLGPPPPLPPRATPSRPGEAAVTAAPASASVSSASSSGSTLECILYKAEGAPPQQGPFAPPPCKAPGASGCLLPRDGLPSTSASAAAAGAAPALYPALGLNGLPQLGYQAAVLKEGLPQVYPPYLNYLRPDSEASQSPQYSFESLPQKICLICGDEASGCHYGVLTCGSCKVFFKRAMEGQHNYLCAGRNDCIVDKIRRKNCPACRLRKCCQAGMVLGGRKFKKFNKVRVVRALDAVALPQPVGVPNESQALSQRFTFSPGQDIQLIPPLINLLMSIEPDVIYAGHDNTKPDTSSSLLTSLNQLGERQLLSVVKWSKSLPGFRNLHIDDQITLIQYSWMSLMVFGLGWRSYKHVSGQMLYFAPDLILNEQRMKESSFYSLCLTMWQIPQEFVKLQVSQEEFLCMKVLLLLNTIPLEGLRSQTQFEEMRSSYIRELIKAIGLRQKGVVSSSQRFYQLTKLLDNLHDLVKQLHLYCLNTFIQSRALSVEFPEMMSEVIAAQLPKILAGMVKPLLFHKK
Thyrotropin-releasing hormone receptor (Homo sapiens), sequence (P34981 whole entry, looked up): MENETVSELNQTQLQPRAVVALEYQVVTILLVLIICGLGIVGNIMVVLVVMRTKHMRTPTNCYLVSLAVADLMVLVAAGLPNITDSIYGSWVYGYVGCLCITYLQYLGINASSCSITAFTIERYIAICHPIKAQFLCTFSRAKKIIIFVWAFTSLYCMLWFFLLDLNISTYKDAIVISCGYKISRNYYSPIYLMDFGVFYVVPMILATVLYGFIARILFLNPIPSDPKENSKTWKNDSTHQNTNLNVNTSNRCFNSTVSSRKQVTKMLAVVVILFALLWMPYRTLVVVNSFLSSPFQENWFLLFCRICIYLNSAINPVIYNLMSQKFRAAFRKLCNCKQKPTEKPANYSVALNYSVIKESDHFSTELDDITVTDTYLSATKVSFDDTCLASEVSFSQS
Thyrotropin receptor (Homo sapiens), sequence (P16473 whole entry, looked up): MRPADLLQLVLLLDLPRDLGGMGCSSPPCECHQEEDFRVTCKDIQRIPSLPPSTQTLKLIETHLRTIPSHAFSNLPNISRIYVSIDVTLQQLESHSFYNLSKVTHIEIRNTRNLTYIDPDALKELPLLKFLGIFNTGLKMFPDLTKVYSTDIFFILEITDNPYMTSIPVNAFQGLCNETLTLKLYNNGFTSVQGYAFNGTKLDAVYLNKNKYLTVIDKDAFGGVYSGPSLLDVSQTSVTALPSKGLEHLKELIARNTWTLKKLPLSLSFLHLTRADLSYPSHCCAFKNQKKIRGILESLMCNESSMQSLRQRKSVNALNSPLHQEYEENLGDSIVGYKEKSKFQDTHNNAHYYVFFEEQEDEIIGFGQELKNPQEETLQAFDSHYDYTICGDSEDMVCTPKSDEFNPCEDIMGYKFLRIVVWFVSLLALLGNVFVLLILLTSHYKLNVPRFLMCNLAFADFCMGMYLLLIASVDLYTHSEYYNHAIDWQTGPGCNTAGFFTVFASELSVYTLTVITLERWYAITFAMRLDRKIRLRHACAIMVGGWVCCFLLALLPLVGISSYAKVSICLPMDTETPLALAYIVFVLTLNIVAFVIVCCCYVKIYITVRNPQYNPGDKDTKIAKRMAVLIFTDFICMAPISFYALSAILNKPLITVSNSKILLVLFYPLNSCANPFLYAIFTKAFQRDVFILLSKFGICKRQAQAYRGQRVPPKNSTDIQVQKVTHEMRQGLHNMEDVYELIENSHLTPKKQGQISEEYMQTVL
Estrogen receptor (Homo sapiens), sequence (P03372 whole entry, looked up): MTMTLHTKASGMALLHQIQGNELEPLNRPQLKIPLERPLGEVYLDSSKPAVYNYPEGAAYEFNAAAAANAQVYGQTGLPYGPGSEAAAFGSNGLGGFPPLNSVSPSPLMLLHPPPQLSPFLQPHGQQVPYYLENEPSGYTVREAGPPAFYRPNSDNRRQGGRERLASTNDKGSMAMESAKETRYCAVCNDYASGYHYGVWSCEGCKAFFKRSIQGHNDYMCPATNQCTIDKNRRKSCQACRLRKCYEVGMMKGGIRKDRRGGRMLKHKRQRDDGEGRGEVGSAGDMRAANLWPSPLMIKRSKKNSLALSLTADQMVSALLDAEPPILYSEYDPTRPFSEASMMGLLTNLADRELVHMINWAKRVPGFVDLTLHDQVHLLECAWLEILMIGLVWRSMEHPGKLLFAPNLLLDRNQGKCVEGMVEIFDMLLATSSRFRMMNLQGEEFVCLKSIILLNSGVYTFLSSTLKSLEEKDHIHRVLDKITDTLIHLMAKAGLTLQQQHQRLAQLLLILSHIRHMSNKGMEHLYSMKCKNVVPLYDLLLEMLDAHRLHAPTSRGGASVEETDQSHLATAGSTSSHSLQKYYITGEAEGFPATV

Cc1cc(C)c(O)c(C(C)(C)C)c1
inactive: Potency [1] | Potency [2] | Potency [3] | Potency [4] | Potency [5] | Potency [6] | Potency [7] | Potency [8] | outcome [9] | Potency [10] | Potency [11] | Potency [12] | Potency [13] | outcome [14] | Potency [15]

CCC1(C)C(=O)N(Cl)C(=O)N1Cl (stereo unspecified)
inactive: Potency [1] | Potency [2] | Potency [3] | Potency [4] | Potency [5] | Potency [7] | Potency [8] | outcome [9] | Potency [10] | Potency [11] | Potency [12] | Potency [13] | Potency [16] | Potency [17] | Potency [15] | Potency [18] | Potency [19]

CCC(=O)OC/C=C(\C)CCC=C(C)C
inactive: Potency [1] | Potency [2] | Potency [3] | Potency [5] | Potency [6] | Potency [7] | Potency [8] | outcome [9] | Potency [10] | Potency [11] | Potency [12] | Potency [20] | Potency [13] | outcome [14] | Potency [16] | Potency [17] | Potency [15] | Potency [18] | Potency [19]

Cc1ccc(C2OC[C@@H]3OC(c4ccc(C)cc4)O[C@H]([C@H](O)CO)[C@@H]3O2)cc1 (stereo partly specified)
inactive: Potency [1] | Potency [2] | Potency [3] | Potency [4] | Potency [5] | Potency [6] | Potency [7] | Potency [8] | outcome [9] | Potency [10] | Potency [11] | Potency [12] | Potency [20] | Potency [13] | outcome [14] | Potency [16] | Potency [15] | Potency [18] | Potency [19]

COc1cc(C(C)C)ccc1C
inactive: activity change, negative = cytotoxicity [1] 2.05% [at 19 µM] | activity change, negative = cytotoxicity [2] 2.27% [at 19 µM] | activation [3] 0.232% [at 19 µM] | activity change, negative = cytotoxicity [4] -0.566% [at 19 µM] | cAMP activity change [6] 3.96% [at 18.9 µM, active compounds read high] | activity change, negative = inhibition [7] -0.443% [at 19 µM] | activity change, negative = cytotoxicity [8] -2.95% [at 19 µM] | activation [9] 2.45% [at 19 µM] | activity change, negative = inhibition [10] 2.91% [at 18.9 µM] | activity change, negative = cytotoxicity [11] -15.7% [at 18.9 µM] | activity change, negative = cytotoxicity [12] -8.49% [at 19 µM] | viability change, negative = cytotoxic [20] -0.209% [at 15.8 µM] | activity change, negative = cytotoxicity [13] 6.13% [at 15.8 µM] | activation [14] 5.38% [at 15.8 µM] | activity, negative = inhibition [16] -0.302% [at 10.5 µM] | activation [17] 0.0321% [at 11.8 µM] | activity change, negative = cytotoxicity [15] 1.46% [at 19 µM] | caspase activation [18] 0.0291% [at 19 µM] | activity change, negative = cytotoxicity [19] -7.98% [at 19 µM]

[Cl][Sc]([Cl])[Cl]
inactive: Potency [1] | Potency [2] | Potency [3] | Potency [4] | Potency [5] | Potency [6] | Potency [7] | Potency [8] | outcome [9] | Potency [10] | Potency [11] | Potency [12] | Potency [20] | Potency [13] | Potency [15] | Potency [18] | Potency [19]

CCc1cccc(CC)c1
inactive: Potency [1] | Potency [2] | Potency [3] | Potency [4] | Potency [5] | Potency [8] | outcome [9] | Potency [10] | Potency [11] | Potency [12] | Potency [20] | outcome [14] | Potency [16] | Potency [15] | Potency [18]
